Results filed as inconclusive are left out. Activity calls are given as the source filed them. Calls come from the whole dose curve; as a rule, active = well fitted curve in the direction sought with a large enough effect; inconclusive = small, poorly fitted or top-dose-only effect, or another doubt; inactive = no such curve, though single readings can be large; an effect the other way counts as inactive or inconclusive.
Legend:
CRL-7250 = normal cell line; test: Cytotoxic Profiling of Annotated Libraries Using Quantitative High-Throughput Screening (AID 1296008); conditions: Five cell lines viability, CellTiter-Glo ATP luminescence, 48-72 h; max response: active compounds read low; note: nearly all actives have a fitted effect of over 60% in size; for max response: % is set by controls: 0 for no effect and ±100 for the full control effect
Summary of the method: (§1)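 Cells exposed to compounds for 48 or 72 hr at 37 degrees Celsius. Viability read as ATP-coupled luminescence with CellTiter-Glo after 10 min at room temperature.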

HEK293 = test: as above; conditions: Five cell lines viability, CellTiter-Glo ATP luminescence, 48-72 h; max response: active compounds read low
Summary of the method: as §1

HaCat [1] = test: as above; conditions: Five cell lines viability, CellTiter-Glo ATP luminescence, 48-72 h; max response: active compounds read low
Summary of the method: as §1

KB-3-1 = test: as above; conditions: Five cell lines viability, CellTiter-Glo ATP luminescence, 48-72 h; max response: active compounds read low
Summary of the method: as §1

NIH3T3 = test: as above; conditions: Five cell lines viability, CellTiter-Glo ATP luminescence, 48-72 h; max response: active compounds read low
Summary of the method: as §1

HACAT [2] = test: qHTS assay to identify novel small-molecules to repurpose for Merkel cell carcinoma treatment (AID 1296009); conditions: MCC and control cell lines, CellTiter-Glo viability, 72 h; at 44.8 µM (top of the series) unless noted; note: nearly all actives have a fitted effect of over 60% in size
Summary of the method: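 CellTiter-Glo luminescence after 72 hr compound exposure at 37 degree celsius gave cell viability. Libraries NPC and MIPE were run as 8- and 11-point dose responses; RLUs normalized to DMSO (negative) and no-cell (cytotoxicity) controls.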

C33A = test: Primary qHTS to identify gynecologic anti-cancer compounds using libraries of approved drugs and bioactive compounds (AID 1345084); conditions: Gynecologic cancer cell panel viability, ATPlite luminescence, 48 h; series mostly up to 57.5 µM; note: % is set by controls: 0 for no effect and ±100 for the full control effect; nearly all actives have a fitted effect of over 55% in size
Summary of the method: (§2)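 Cells, 1,000 per well, plated 16 h, then exposed 48 h at 37 C to compounds. Viability by ATPlite luminescence after 15 min at room temperature.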

CAOV3 = test: as above; conditions: Gynecologic cancer cell panel viability, ATPlite luminescence, 48 h; series mostly up to 57.5 µM
Summary of the method: as §2

CASKI = test: as above; conditions: Gynecologic cancer cell panel viability, ATPlite luminescence, 48 h; series mostly up to 57.5 µM
Summary of the method: as §2

Es-2 = test: as above; conditions: Gynecologic cancer cell panel viability, ATPlite luminescence, 48 h; series mostly up to 57.5 µM
Summary of the method: as §2

HeLa = test: as above; conditions: Gynecologic cancer cell panel viability, ATPlite luminescence, 48 h; series mostly up to 57.5 µM
Summary of the method: as §2

Hek293T = test: as above; conditions: Gynecologic cancer cell panel viability, ATPlite luminescence, 48 h, control line for the selectivity index; series mostly up to 57.5 µM
Summary of the method: as §2

JEG-3 = test: as above; conditions: Gynecologic cancer cell panel viability, ATPlite luminescence, 48 h; series mostly up to 57.5 µM
Summary of the method: as §2

OV90 = test: as above; conditions: Gynecologic cancer cell panel viability, ATPlite luminescence, 48 h; series mostly up to 57.5 µM
Summary of the method: as §2

COC(=O)C1=COC(OC2OC(CO)C(O)C(O)C2O)C2C(C)C(OC(=O)/C=C/c3ccc(O)cc3)C(O)C12 (centres undefined)
inactive: max response (CRL-7250) 0.486% | max response (HEK293) -0.112% | outcome (HaCat [1]) | max response (KB-3-1) 1.09% | max response (NIH3T3) -1.55% | outcome (HACAT [2]) inactive [at 17.4 µM] | Potency (C33A) | Potency (CAOV3) | outcome (CASKI) | Potency (Es-2) | Potency (HeLa) | Potency (Hek293T) | Potency (JEG-3) | Potency (OV90)

CC1=C[C@H]2[C@@H](CC1=O)[C@H](C)C[C@H](O)[C@H]2C(C)C
inactive: max response (CRL-7250) -22.7% | max response (HEK293) -24.5% | outcome (HaCat [1]) | max response (KB-3-1) -6.12% | max response (NIH3T3) -7.42% | outcome (HACAT [2]) | Potency (C33A) | Potency (CAOV3) | outcome (CASKI) | Potency (Es-2) | Potency (HeLa) | Potency (Hek293T) | Potency (JEG-3) | Potency (OV90)

O=C(O)c1cccc(C(=O)CCC2OC(n3cnc4c(=O)[nH]cnc43)C(O)C2O)c1 (centres undefined)
inactive: outcome (CRL-7250) | max response (HEK293) -2.52% | outcome (HaCat [1]) | max response (KB-3-1) 3.59% | outcome (NIH3T3) | outcome (HACAT [2]) inactive [at 17.4 µM] | Potency (C33A) | Potency (CAOV3) | outcome (CASKI) | Potency (Es-2) | Potency (HeLa) | Potency (Hek293T) | Potency (JEG-3) | Potency (OV90)

NC1=NC2(c3cc(NC(=O)c4ccc(F)cn4)ccc3F)COCC2CS1 (centres undefined)
inactive: max response (CRL-7250) 3.35% | max response (HEK293) -14.7% | outcome (HaCat [1]) | max response (KB-3-1) -4.81% | max response (NIH3T3) -8.12% | outcome (HACAT [2]) | Potency (C33A) | Potency (CAOV3) | outcome (CASKI) | Potency (Es-2) | Potency (HeLa) | Potency (Hek293T) | Potency (JEG-3) | Potency (OV90)

N#CC1C(=O)N=C(c2cc(Cl)ccc2O)C=C1c1cc(OCc2ccccc2)cc(OCc2ccccc2)c1 (centres undefined)
inactive: outcome (CRL-7250) | max response (HEK293) 3.52% | outcome (HaCat [1]) | outcome (KB-3-1) | max response (NIH3T3) 1.6% | outcome (HACAT [2]) | Potency (C33A) | Potency (CAOV3) | outcome (CASKI) | Potency (Es-2) | Potency (HeLa) | Potency (Hek293T) | Potency (JEG-3) | Potency (OV90)

COc1c2c(c(C)c3c1C(=O)OC3)OC1(C)CC(O)C34OC(O)(CCC3(C)C1C2)OC4(C)C (centres undefined)
inactive: outcome (CRL-7250) | max response (HEK293) -9.5% | outcome (HaCat [1]) | max response (KB-3-1) 7.14% | max response (NIH3T3) 2.29% | outcome (HACAT [2]) inactive [at 17.4 µM] | Potency (C33A) | Potency (CAOV3) | outcome (CASKI) | Potency (Es-2) | Potency (HeLa) | Potency (Hek293T) | Potency (JEG-3) | Potency (OV90)

CCCC(=O)Nc1cccc(NC(=O)c2ccccc2Br)c1
inactive: outcome (CRL-7250) | max response (HEK293) -4.38% | outcome (HaCat [1]) | max response (KB-3-1) 8.7% | max response (NIH3T3) 3.78% | outcome (HACAT [2]) | Potency (C33A) | Potency (CAOV3) | outcome (CASKI) | Potency (Es-2) | Potency (HeLa) | Potency (Hek293T) | Potency (JEG-3) | Potency (OV90)

CCC(C)C(=O)O[C@H]1C[C@](C)(O)[C@]23OC(C)(C)[C@H](C[C@H](OC(=O)c4ccccc4)[C@]2(COC(C)=O)[C@H]1OC(=O)C(C)CC)[C@H]3OC(C)=O (some centres undefined)
inactive: max response (CRL-7250) -7.32% | max response (HEK293) -12.8% | outcome (HaCat [1]) | outcome (KB-3-1) | max response (NIH3T3) 4.39% | outcome (HACAT [2]) inactive [at 17.4 µM] | Potency (C33A) | Potency (CAOV3) | outcome (CASKI) | Potency (Es-2) | Potency (HeLa) | Potency (Hek293T) | Potency (JEG-3) | Potency (OV90)

C[C@H]1[C@H](C)CC[C@]2(C(=O)OC3OC(CO)C(O)C(O)C3O)CC[C@]3(C(=O)O)C(=CCC4[C@@]5(C)CC[C@H](O[C@@H]6O[C@@H](C)[C@H](OC7OC(CO)C(O)C(O)C7O)[C@@H](O)[C@H]6O)C(C)(C)C5CC[C@]43C)[C@H]12 (some centres undefined)
inactive: max response (CRL-7250) -1.78% | max response (HEK293) 2.35% | outcome (HaCat [1]) | outcome (KB-3-1) | max response (NIH3T3) -8.63% | outcome (HACAT [2]) inactive [at 9.27 µM] | activity change, negative = cytotoxicity (C33A) -28.6% [at 11.6 µM] | activity change, negative = cytotoxicity (CAOV3) 3.53% [at 11.6 µM] | activity change, negative = cytotoxicity (CASKI) 6.49% [at 11.6 µM] | activity change, negative = cytotoxicity (Es-2) 4.54% [at 11.6 µM] | activity change, negative = cytotoxicity (HeLa) -0.904% [at 11.6 µM] | activity change, negative = cytotoxicity (Hek293T) 6.98% [at 11.6 µM] | activity change, negative = cytotoxicity (JEG-3) 7.38% [at 11.6 µM] | activity change, negative = cytotoxicity (OV90) 2.97% [at 11.6 µM]

C=C1C[C@]23C[C@H]1CC[C@H]2[C@]1(C)CC[C@H](O)[C@@](C)(C(=O)O)[C@H]1[C@@H]3C(=O)O
inactive: max response (CRL-7250) -9.09% | max response (HEK293) 0.167% | outcome (HaCat [1]) | max response (KB-3-1) -2.4% | max response (NIH3T3) 2.39% | outcome (HACAT [2]) | Potency (C33A) | Potency (CAOV3) | outcome (CASKI) | Potency (Es-2) | Potency (HeLa) | Potency (Hek293T) | Potency (JEG-3) | Potency (OV90)

C=C(C)[C@@H]1CC[C@]2(C)CC[C@]3(C)C(CCC4[C@@]5(C)CC[C@H](O)C(C)(C)C5CC[C@]43C)C12 (some centres undefined)
inactive: outcome (CRL-7250) | max response (HEK293) 1.06% | outcome (HaCat [1]) | outcome (KB-3-1) | max response (NIH3T3) 2.33% | outcome (HACAT [2]) inactive [at 17.4 µM] | Potency (C33A) | Potency (CAOV3) | outcome (CASKI) | Potency (Es-2) | Potency (HeLa) | Potency (Hek293T) | Potency (JEG-3) | Potency (OV90)

Reference: PubChem BioAssay (NCATS)
